Screening data as filed in PubChem BioAssay.
C diff HTS: blocks growth of Clostridium difficile; Clostridium difficile clinical isolate growth, OD600, 24 h; stronger effect = lower value; growth activity, negative = inhibition, % at 16 µg/mL (by protocol); 86,000 tested, 0.25% active;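 active = mean growth activity at or below -80% and every replicate also at or below -80%; inconclusive = mean at or below -80% but some replicate above -80%; inactive = mean growth activity above -80%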
T cruzi growth-1: inhibitors of T. cruzi proliferation. T. cruzi beta-gal in NIH3T3, GalScreen luminescence, 90 h. inhibition, % at 8.34 µM. 77,000 tested, 5.9% active. AID 624255;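 active = mean inhibition above about 93%, with at least 55% of replicates each passing it, limit read from the data, passing the limit was not always enough; inconclusive = only one of those two conditions holds; inactive = neither condition holds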
T cruzi growth-2: Trypanosoma cruzi proliferation inhibition. shares compounds with T cruzi growth-1. T. cruzi beta-gal in NIH3T3, GalScreen luminescence, 90 h. inhibition, % at 8.35 µM. 5,600 tested, 72% active. AID 651739;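 active = mean replicate inhibition above about 95% and at least 55% of replicates individually reaching it, limit read from the data; inconclusive = only one of the two criteria is met; inactive = neither criterion is met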
T cruzi growth-3: Trypanosoma cruzi proliferation inhibition; shares compounds with T cruzi growth-1; T. cruzi beta-gal in NIH3T3, GalScreen luminescence, 90 h; 5,600 tested, 21% active; inhibition, % at 2.09 µM;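 active = mean inhibition above about 95%, with at least 55% of replicates also reaching it, limit read from the data; inconclusive = meets just one of the two conditions; inactive = meets neither condition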
3T3 cytotox: kills mouse NIH/3T3 fibroblasts | AID 651742 | 5,600 tested, 14% active | NIH/3T3 viability, CellTiter-Glo ATP luminescence, 90 h | cytotoxicity (signal decrease), % at 8.35 µM | shares compounds with T cruzi growth-1;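 active = mean signal decrease across replicates above about 35% based on untreated-well scatter, with enough replicates individually passing, limit read from the data; inconclusive = no rule stated though some were filed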
3T3 cytotox 2: cytotoxicity in mouse NIH/3T3 fibroblasts; shares compounds with T cruzi growth-1; NIH/3T3 viability, CellTiter-Glo ATP luminescence, 90 h; AID 651744; 5,600 tested, 56% active; inhibition, % at 24.9 µM;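 active = mean loss of cell viability signal at or above a set limit, and enough replicates individually reaching it; inconclusive = meets only the mean limit or only the replicate share; inactive = meets neither condition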
Numbers stand for hits; . = inactive; ? = inconclusive; / = no result shown. Shown is part of a subset that was picked to be rich in hits.

SMILES	C diff HTS	T cruzi growth-1	T cruzi growth-2	T cruzi growth-3	3T3 cytotox	3T3 cytotox 2
CN(C)C(=O)C[C@@H]1CC[C@@H]2[C@H](COC[C@H](O)CN2C(=O)C2CC2)O1	.	.	/	/	/	/
COCC(=O)Nc1ccc2c(c1)[C@H]1C[C@H](CC(=O)NCc3ccccc3OC)O[C@H](CO)[C@H]1O2	.	.	/	/	/	/
C[C@H]1CCCCO[C@H](CN(C)S(=O)(=O)c2ccccc2)[C@@H](C)CN([C@@H](C)CO)C(=O)c2cc(NS(=O)(=O)c3ccc(F)cc3)ccc2O1	.	97	110	.	.	.
OC[C@@H]1[C@@H](c2ccc(C#Cc3ccccc3)cc2)[C@@H]2CN(Cc3cncnc3)CCCCN12	.	101	98	.	.	103
CO[C@@H](CN(C)S(=O)(=O)c1ccc(F)cc1)[C@@H](C)CN(Cc1ccccc1Cl)[C@H](C)CO	/	107	.	.	.	?
COCC(=O)N1[C@@H](CO)[C@H](c2ccc(-c3cccc(OC)c3)cc2)C12CN(C(C)=O)C2	.	/	/	/	/	/
O=S(=O)(c1cccs1)N1CCCCN2[C@H](C1)[C@H](c1ccc(C3=CCCC3)cc1)[C@@H]2CO	.	.	/	/	/	/
C[C@@H]1CN([C@@H](C)CO)C(=O)c2cc(NS(=O)(=O)c3cccs3)ccc2O[C@@H](C)CCCCO[C@H]1CN(C)S(=O)(=O)c1ccc(Cl)cc1	.	.	/	/	/	/
COc1ccc(C#Cc2ccc3c(c2)[C@H]2[C@H](CCN2C(=O)C2CC2)[C@H](CO)N3)cc1	.	104	110	.	.	41
C[C@H]1CCCCO[C@@H](CN(C)Cc2ccc(C(F)(F)F)cc2)[C@@H](C)CN([C@@H](C)CO)C(=O)c2cc(NS(=O)(=O)c3ccc(Cl)cc3)ccc2O1	.	.	/	/	/	/
CN1C(=O)c2cc(NC(=O)Cc3ccccc3)ccc2OC[C@@H]2O[C@@H](CC(=O)NCc3ccc(Cl)cc3)CC[C@H]21	.	.	/	/	/	/
C[C@H](CO)N1C[C@H](C)[C@H](CN(C)Cc2ccncc2)OCCCC[C@H](C)Oc2ccc(NC(=O)Cc3ccccc3)cc2C1=O	.	103	96	.	.	.
C[C@@H]1CN([C@@H](C)CO)C(=O)c2cc(C#CC3CCCCC3)cnc2O[C@H]1CN(C)C(=O)NC1CCCC1	.	.	/	/	/	/
O=C(C[C@H]1CC[C@H](NS(=O)(=O)c2ccc(F)cc2)[C@H](CO)O1)NCc1ccc(Cl)c(Cl)c1	/	.	/	/	/	/
C[C@@H](NC(=O)C[C@@H]1CC[C@H](NC(=O)c2cccnc2)[C@@H](CO)O1)c1ccccc1	/	.	/	/	/	/
Cc1ccc(S(=O)(=O)Nc2ccc3c(c2)C(=O)N([C@H](C)CO)C[C@@H](C)[C@H](CN(C)S(=O)(=O)c2ccc(F)cc2)OCCCC[C@H](C)O3)cc1	.	/	/	/	/	/
C[C@@H]1CN([C@H](C)CO)C(=O)c2cc(NC(=O)Nc3ccccc3)ccc2O[C@@H](C)CCCCO[C@@H]1CN(C)C(=O)Cc1ccccc1	/	.	/	/	/	/
COCC(=O)Nc1ccc2c(c1)OC[C@H](C)N(Cc1cc(F)ccc1F)C[C@@H](C)[C@H](OC)CN(C)C2=O	/	97	97	.	.	.
C[C@H]1CCCCO[C@H](CN(C)C(=O)Nc2ccc(C(F)(F)F)cc2)[C@@H](C)CN([C@@H](C)CO)C(=O)c2cc(NC(=O)NC3CCCCC3)ccc2O1	.	109.4	97.4	106.9	.	.
O=C(c1cccc(F)c1)N1CCCCN2[C@H](C1)[C@H](c1ccc(-c3ccc(F)cc3)cc1)[C@@H]2CO	.	.	/	/	/	/
Cc1ccc(S(=O)(=O)N2CC[C@H]3[C@@H](CO)N(C)c4ccc(-c5ccccc5F)cc4[C@H]32)cc1	.	.	/	/	/	/
CCCNC(=O)[C@H]1[C@H](CO)[C@H]2Cn3c(cccc3=O)[C@@H]1N2C(=O)Nc1cc(F)ccc1F	.	101	?	.	.	.
C[C@@H]1CN([C@H](C)CO)S(=O)(=O)c2ccc(-c3ccc(F)cc3)cc2O[C@@H]1CN(C)Cc1cccc(F)c1	.	.	/	/	/	/
O=C(c1ccccn1)N1CC[C@H]2[C@H](CO)Nc3ccc(-c4ccc(F)cc4)cc3[C@H]21	.	?	108	98	.	29
C[C@H]1CN([C@@H](C)CO)S(=O)(=O)c2ccc(Br)cc2O[C@H]1CN(C)CC1CCOCC1	.	.	/	/	/	/
SMILES	C diff HTS	T cruzi growth-1	T cruzi growth-2	T cruzi growth-3	3T3 cytotox	3T3 cytotox 2
C[C@@H]1CN([C@H](C)CO)C(=O)c2cc(NC(=O)c3ccncc3)ccc2O[C@@H](C)CCCCO[C@H]1CN(C)Cc1ccccc1	.	98	.	.	.	.
CC(C)NC(=O)N(C)C[C@@H]1Oc2c(NC(=O)Nc3ccccc3)cccc2C(=O)N([C@H](C)CO)C[C@@H]1C	.	.	/	/	/	/
C[C@H](O)C#Cc1cnc2c(c1)C(=O)N([C@H](C)CO)C[C@H](C)[C@H](CN(C)Cc1cccc(F)c1)O2	.	.	/	/	/	/
C[C@@H]1CCCCO[C@H](CN(C)Cc2ccncc2)[C@H](C)CN([C@@H](C)CO)C(=O)c2cc(NC(=O)Nc3cccc4ccccc34)ccc2O1	.	.	/	/	/	/
C[C@H](CO)N1C[C@H](C)[C@@H](CN(C)Cc2ccc3c(c2)OCO3)Oc2ccc(NS(=O)(=O)c3ccc(Cl)cc3)cc2CC1=O	.	.	/	/	/	/
C[C@H]1CCCCO[C@@H](CN(C)C(=O)Nc2ccc(F)cc2)[C@@H](C)CN([C@@H](C)CO)C(=O)c2cc(NC(=O)Nc3ccc(C(F)(F)F)cc3)ccc2O1	.	101.5	102.5	111.3	.	.
OC[C@@H]1[C@H](c2ccc(C3=CCCC3)cc2)[C@H]2CN(Cc3cccnc3)CCCCN12	.	.	/	/	/	/
Cc1noc(C)c1NC(=O)Nc1ccc2c(c1)C(=O)N([C@H](C)CO)C[C@H](C)[C@@H](CN(C)S(=O)(=O)c1ccc(F)cc1)OCCCC[C@@H](C)O2	.	.	/	/	/	/
CC(=O)NC[C@H]1[C@H](c2ccc(C3=CCCC3)cc2)[C@H](CO)N1C(=O)NC(C)C	.	.	/	/	/	/
C[C@H](CO)N1C[C@H](C)[C@H](CN(C)C(=O)c2ccc(F)cc2)Oc2cc(C3=CCCCC3)ccc2S1(=O)=O	.	111	101	.	.	62
C[C@H](CO)N1C[C@H](C)[C@@H](CN(C)Cc2ccc(C(F)(F)F)cc2)Oc2ccc(NC(=O)C3CC3)cc2CC1=O	.	102	105	99	.	.
COC(=O)C[C@@H]1CC[C@H]2[C@H](COc3ccc(NC(=O)c4cccc(OC)c4)cc3C(=O)N2C)O1	.	.	/	/	/	/
O=C(C1CCC1)N1CCCCN2[C@H](CO)[C@@H](c3ccc(C#CC4CCCC4)cc3)[C@@H]2C1	.	.	/	/	/	/
C[C@@H]1CN([C@H](C)CO)S(=O)(=O)c2ccc(/C=C/c3ccccc3)cc2O[C@H]1CN(C)C(=O)Nc1cc(F)ccc1F	.	/	/	/	/	/
C[C@@H]1CCCCO[C@H](CN(C)S(=O)(=O)c2ccccc2)[C@H](C)CN([C@H](C)CO)C(=O)c2cc(NC(=O)Nc3ccc(C(F)(F)F)cc3)ccc2O1	.	.	/	/	/	/
COc1ccccc1-c1ccc2c(c1)O[C@@H](CN(C)C(C)=O)[C@H](C)CN([C@H](C)CO)S2(=O)=O	.	.	/	/	/	/
